In PubChem BioAssay (NCI):
Compounds without any hit were thinned out: in the full panel of roughly 83,000, 20% have a hit.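 How to read the values: 0–100, growth inhibition (40 = 60% inhibited); 0, no net growth; -100 to 0, cell death (-40 = 40% of starting cells died; -100 = all dead).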 A number with no mark means an inactive call. How the source made its calls: active means growth percent below 10; inactive means the rest.

System: NCI-H23 lung
Assay: NCI-60 one-dose screen, 48 h (100 = growth as untreated, 0 = no growth, -100 = all killed)
Conditions: 10 µM

Compared with CNC(=S)NC(C)(C)C, CC(=O)c1ccc(C(C)(C)C)cc1 is lower in growth: 104% for the first, 95.7% for the second.

Going from CCCC(=O)Nc1ccc2c(c1)CN1C(=O)c3ccccc3C1=N2 to CCOC(=O)C1=C(C)NC(=O)NC1c1cccs1 (stereo not drawn), the growth falls from 106% to 98.4%.

Compared with c1ccc(/C(=N\N=C(/c2ccccc2)c2cccs2)c2cccs2)cc1, O=[N+]([O-])c1ccc(N=Nc2ccccc2)cc1 is lower in growth: 97.3% for the first, 90.4% for the second.

First: CC1(C)N=C(N)N=C(N)N1c1cccc(Br)c1
Second: Nc1ccc(CC(=O)O)c(N)c1
The growth of the first is lower: 20.8% for the first, 92.3% for the second.

First: Oc1ccc(N=Nc2ccc(Br)cc2)c(O)c1
Second: O=[N+]([O-])c1ccc(-c2noc(-c3cccs3)n2)cc1
The growth of the first is lower: 19.6% for the first, 82.1% for the second.

Compared with CN(C)CCC(=O)c1ccc(O)cc1, COC(=O)/C=C1\Sc2cc(F)ccc2NC1=O is lower in growth: 97% for the first, 95.7% for the second.

Compared with COc1nc(N)nc2c1ncn2C1OC(CO)CC1O (stereo not drawn), COc1cc2cc(OC(C)=O)c3cc4c(cc3c2c(OC)c1OC)OCO4 is lower in growth: 103% for the first, 91.9% for the second.

First: O=S(=O)(O)CC(O)CN1CCN(CCO)CC1 (stereo not drawn)
Second: CCC(O)CC(CC)CO (stereo not drawn)
The growth of the first is lower: 94.2% for the first, 101% for the second.

With O=[N+]([O-])c1ccc(/C=C/C=C/c2ccccc2)c(Cl)c1 the growth was 89.8%.

System: NCI-H226 lung
Assay: as above
Conditions: 10 µM

First: O=[N+]([O-])c1ccc(Sc2ccncn2)c([N+](=O)[O-])c1
Second: O=[N+]([O-])c1ccc(-c2noc(-c3cccs3)n2)cc1
The growth of the first is lower: 55.3% for the first, 86.3% for the second.

First: COc1ccc(NC(=O)CCl)cc1
Second: O=C(CS)Nc1ccc2ccccc2c1
The growth of the first is lower: 82.5% for the first, 121% for the second.

Going from Cc1cc(=O)cc(C)n1-c1ccccc1 to CCOc1ccc(/C=C/C(=O)c2ccccc2)cc1, the growth rises from 96.3% to 114%.

Going from CC(=O)Oc1ccc(Br)cc1C(=O)O to Nc1ccc(CC(=O)O)c(N)c1, the growth falls from 99% to 92%.

Compared with CC1CCC(C(=O)O)N1 (stereo not drawn), CC(C)CCCC(=O)O is higher in growth: 97.3% for the first, 101% for the second.

Compared with O=C(CCNNC(=O)c1ccncc1)NCc1ccccc1, N=c1c(C(=O)OCc2ccccc2)ncc(CCl)n1O is higher in growth: 90.7% for the first, 92.9% for the second.

Compared with CCOC(=O)c1[nH]c(C)c(C(C)=O)c1C, CCOC(=O)C1=C(C)NC(=O)NC1c1cccs1 (stereo not drawn) is higher in growth: 103% for the first, 110% for the second.

Going from Cc1cc(C)c(N)c(S(=O)(=O)O)c1 to Cc1cccc(C(=O)N(C(C)C)C(C)C)c1, the growth falls from 96.4% to 87.7%.

Going from N#Cc1c(N)sc(=S)c2c1CCCC2 to S=C(Nc1ccccc1)N1CCCCC1, the growth falls from 104% to 89.6%.

First: O=C(O)C(c1ccccc1)C(O)c1ccccc1 (stereo not drawn)
Second: O=c1cc(-c2ccccc2)oc2c1ccc1ccccc12
The growth of the first is lower: 77.8% for the first, 86.3% for the second.

First: O=C(c1ccc(O)cc1)c1ccc(O)cc1
Second: O=C(c1ccc(Cl)cc1)c1ccccc1Cl
The growth of the first is lower: 98.1% for the first, 99.9% for the second.

Going from O=c1cc2oc3cc(O)c(O)cc3c(-c3ccccc3O)c-2cc1O to CCCC(=O)Nc1ccc2c(c1)CN1C(=O)c3ccccc3C1=N2, the growth rises from 87% to 100%.

Compared with Nc1ccccc1C(=O)Nc1ccc(Cl)cc1Cl, O=[N+]([O-])c1ccc(/C=C/C=C/c2ccccc2)c(Cl)c1 is higher in growth: 96.1% for the first, 102% for the second.

Compared with CNC(=S)NC(C)(C)C, CC(=O)c1ccc(C(C)(C)C)cc1 is lower in growth: 102% for the first, 98.4% for the second.

Compared with c1ccc(/C(=N\N=C(/c2ccccc2)c2cccs2)c2cccs2)cc1, O=[N+]([O-])c1ccc(N=Nc2ccccc2)cc1 is higher in growth: 89.3% for the first, 89.4% for the second.

Compared with CC1(C)N=C(N)N=C(N)N1c1cccc(Br)c1, Oc1ccc(N=Nc2ccc(Br)cc2)c(O)c1 is higher in growth: 58.8% for the first, 83.6% for the second.

Going from CN(C)CCC(=O)c1ccc(O)cc1 to COC(=O)/C=C1\Sc2cc(F)ccc2NC1=O, the growth rises from 99% to 101%.

Going from COc1nc(N)nc2c1ncn2C1OC(CO)CC1O (stereo not drawn) to COc1cc2cc(OC(C)=O)c3cc4c(cc3c2c(OC)c1OC)OCO4, the growth falls from 103% to 94.7%.

First: O=S(=O)(O)CC(O)CN1CCN(CCO)CC1 (stereo not drawn)
Second: CCC(O)CC(CC)CO (stereo not drawn)
The growth of the first is higher: 108% for the first, 102% for the second.

System: NCI-H322M lung
Assay: as above
Conditions: 10 µM

Going from O=[N+]([O-])c1ccc(Sc2ccncn2)c([N+](=O)[O-])c1 to O=[N+]([O-])c1ccc(-c2noc(-c3cccs3)n2)cc1, the growth falls from 106% to 81.4%.

First: COc1ccc(NC(=O)CCl)cc1
Second: O=C(CS)Nc1ccc2ccccc2c1
The growth of the first is lower: 99.1% for the first, 127% for the second.

Going from Cc1cc(=O)cc(C)n1-c1ccccc1 to CCOc1ccc(/C=C/C(=O)c2ccccc2)cc1, the growth rises from 106% to 132%.

Compared with CC(=O)Oc1ccc(Br)cc1C(=O)O, Nc1ccc(CC(=O)O)c(N)c1 is lower in growth: 101% for the first, 97.6% for the second.

Compared with CC1CCC(C(=O)O)N1 (stereo not drawn), CC(C)CCCC(=O)O is lower in growth: 95.2% for the first, 93.4% for the second.

Going from O=C(CCNNC(=O)c1ccncc1)NCc1ccccc1 to N=c1c(C(=O)OCc2ccccc2)ncc(CCl)n1O, the growth falls from 110% to 98.6%.

First: CCOC(=O)c1[nH]c(C)c(C(C)=O)c1C
Second: CCOC(=O)C1=C(C)NC(=O)NC1c1cccs1 (stereo not drawn)
The growth of the first is lower: 101% for the first, 111% for the second.

First: Cc1cc(C)c(N)c(S(=O)(=O)O)c1
Second: Cc1cccc(C(=O)N(C(C)C)C(C)C)c1
The growth of the first is higher: 108% for the first, 104% for the second.

First: N#Cc1c(N)sc(=S)c2c1CCCC2
Second: S=C(Nc1ccccc1)N1CCCCC1
The growth of the first is higher: 123% for the first, 99% for the second.

Compared with O=C(O)C(c1ccccc1)C(O)c1ccccc1 (stereo not drawn), O=c1cc(-c2ccccc2)oc2c1ccc1ccccc12 is lower in growth: 97.6% for the first, 96% for the second.

Going from O=C(c1ccc(O)cc1)c1ccc(O)cc1 to O=C(c1ccc(Cl)cc1)c1ccccc1Cl, the growth rises from 95.3% to 97.9%.

First: O=c1cc2oc3cc(O)c(O)cc3c(-c3ccccc3O)c-2cc1O
Second: CCCC(=O)Nc1ccc2c(c1)CN1C(=O)c3ccccc3C1=N2
The growth of the first is lower: 57.5% for the first, 99.1% for the second.

First: Nc1ccccc1C(=O)Nc1ccc(Cl)cc1Cl
Second: O=[N+]([O-])c1ccc(/C=C/C=C/c2ccccc2)c(Cl)c1
The growth of the first is higher: 106% for the first, 96.4% for the second.

Compared with CNC(=S)NC(C)(C)C, CC(=O)c1ccc(C(C)(C)C)cc1 is higher in growth: 98.4% for the first, 104% for the second.

Compared with c1ccc(/C(=N\N=C(/c2ccccc2)c2cccs2)c2cccs2)cc1, O=[N+]([O-])c1ccc(N=Nc2ccccc2)cc1 is lower in growth: 83.1% for the first, 80% for the second.

First: CC1(C)N=C(N)N=C(N)N1c1cccc(Br)c1
Second: Oc1ccc(N=Nc2ccc(Br)cc2)c(O)c1
The growth of the first is lower: 46.9% for the first, 67% for the second.

Compared with CN(C)CCC(=O)c1ccc(O)cc1, COC(=O)/C=C1\Sc2cc(F)ccc2NC1=O is lower in growth: 106% for the first, 100% for the second.

Compared with COc1nc(N)nc2c1ncn2C1OC(CO)CC1O (stereo not drawn), COc1cc2cc(OC(C)=O)c3cc4c(cc3c2c(OC)c1OC)OCO4 is lower in growth: 96.8% for the first, 95.4% for the second.

First: O=S(=O)(O)CC(O)CN1CCN(CCO)CC1 (stereo not drawn)
Second: CCC(O)CC(CC)CO (stereo not drawn)
The growth of the first is higher: 112% for the first, 110% for the second.
